Values joined by “and” are separate entries in the source; they are usually repeats but may differ in a detail not shown here. Equal values may be shown once. Compounds without any hit were thinned out: in the full panel of roughly 83,000, 20% have a hit.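 Note: values are percent growth. 100 is the growth of untreated cells, values between 100 and 0 indicate rising inhibition; between -100 and 0 indicates cell death.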 Values without a mark were called inactive. Active and inactive are the calls of the source. The calls were made as follows: active = growth percent below 10; inactive = the rest.
Key:
Experiment in all cases: NCI-60 one-dose screen, 48 h (100 = growth as untreated, 0 = no growth, -100 = all killed)
Conditions in all cases: 10 µM unless noted
[1] = test system: NCI-H23 lung
[2] = test system: NCI-H226 lung
[3] = test system: NCI-H322M lung
[4] = test system: HOP-62 NSCLC
[5] = test system: NCI-H460 lung
[6] = test system: HOP-92 NSCLC
[7] = test system: NCI-H522 lung
[8] = test system: A549/ATCC NSCLC
[9] = test system: 786-0 renal
[10] = test system: COLO 205 colon
[11] = test system: DU-145 prostate
[12] = test system: K-562 leukemia
[13] = test system: MALME-3M melanoma
[14] = test system: MDA-MB-231 breast
[15] = test system: RXF 393 renal
[16] = test system: SF-268 CNS
[17] = test system: SF-295 CNS
[18] = test system: SF-539 CNS
[19] = test system: UACC-257 melanoma
[20] = test system: M14 melanoma

## O=C(CSc1nc2sc3c(c2c(=O)n1-c1ccc(Cl)cc1)CCCC3)NNC(=O)c1ccc(F)cc1
[1]
  growth: 73.7%
[2]
  growth: 62.7%
[3]
  growth: 73.8%
[4]
  growth: 23.7%
[5]
  growth: 88.6%
[6]
  growth: 69.2%
[7]
  growth: 77.3%
[8]
  growth: 94.2%
[9]
  growth: 96.8%
[10]
  growth: 125%
[11]
  growth: 109%
[12]
  growth: 72.3%
[13]
  growth: 80.5%
[14]
  growth: 28.8%
[15]
  growth: 89.7%
[16]
  growth: 95.9%
[17]
  growth: 90.4%
[18]
  growth: -28.4% (active)
[19]
  growth: 106%
[20]
  growth: 80.6%

## COc1ccc2c(c1)C(Sc1ccc(Cl)cc1)c1c(nc(N)c(C#N)c1N)O2 (stereo not given)
[1]
  growth: 74.6%
[2]
  growth: 64.9%
[3]
  growth: 86.4%
[4]
  growth: 61.8%
[5]
  growth: 63.2%
[6]
  growth: 76.7%
[7]
  growth: 54.5%
[8]
  growth: 53.7%
[9]
  growth: 61.8%
[10]
  growth: 87.2%
[11]
  growth: 86%
[12]
  growth: 47.6%
[13]
  growth: 82.2%
[14]
  growth: 56.4%
[15]
  growth: 56.4%
[16]
  growth: 46%
[17]
  growth: 55.7%
[18]
  growth: 61.8%
[19]
  growth: 104%
[20]
  growth: 66.4%

## Cc1ccccc1Nc1nnc(-c2c[nH]c3ccccc23)o1
[1]
  growth: 28.1%
[2]
  growth: 43.9%
[3]
  growth: 38.2%
[4]
  growth: 24.8%
[5]
  growth: 20.1%
[6]
  growth: 29.1%
[7]
  growth: -23.2% (active)
[8]
  growth: 40.3%
[9]
  growth: 40%
[10]
  growth: -32.7% (active)
[11]
  growth: 26.4%
[12]
  growth: 7.28% (active)
[13]
  growth: 33.5%
[14]
  growth: 26.9%
[15]
  growth: -4.44% (active)
[16]
  growth: 59%
[17]
  growth: 8.71% (active)
[18]
  growth: -25.9% (active)
[19]
  growth: 49.7%
[20]
  growth: 6.24% (active)

## COc1ccc2c(c1)C(=O)N(C)C2C1c2c(cc3c(c2OC)OCO3)CCN1C (stereo not given)
[1]
  growth: 64.9%
[2]
  growth: 65.1%
[3]
  growth: 75.9%
[4]
  growth: 54.5%
[5]
  growth: 20.7%
[6]
  growth: 78.7%
[7]
  growth: 36%
[8]
  growth: 57.9%
[9]
  growth: 65.9%
[10]
  growth: 33.1%
[11]
  growth: 73.2%
[12]
  growth: 16.6%
[13]
  growth: 33.8%
[14]
  growth: 66.7%
[15]
  growth: 19.8%
[16]
  growth: 66%
[17]
  growth: 26.7%
[18]
  growth: 45.5%
[19]
  growth: 71%
[20]
  growth: 36.6%

## NC1(c2ccc(-c3ccc4ncnc(NCc5ccccc5)c4c3)cn2)COC1
[1]
  growth: 108% and 105%
[2]
  growth: 103% and 111%
[3]
  growth: 109% and 97%
[4]
  growth: 118% and 112%
[5]
  growth: 106% and 112%
[6]
  growth: 112% and 120%
[7]
  growth: 109% and 105%
[8]
  growth: 111% and 109%
[9]
  growth: 115% and 104%
[10]
  growth: 112% and 126%
[11]
  growth: 105% and 97.7%
[12]
  growth: 114% and 100%
[13]
  growth: 106%
[14]
  growth: 105% and 106%
[15]
  growth: 103% and 101%
[16]
  growth: 111% and 113%
[17]
  growth: 102% and 101%
[18]
  growth: 101% and 104%
[19]
  growth: 120% and 109%
[20]
  growth: 134% and 114%

## COc1ccc(-c2cc(-c3cc(OC)c(OC)c(OC)c3)[nH]c(=O)c2C#N)cc1
[1]
  growth: 86%
[2]
  growth: 23.4%
[3]
  growth: 5.73% (active)
[4]
  growth: 12.9%
[5]
  growth: 52.4%
[6]
  growth: -33.5% (active)
[7]
  growth: 50.6%
[8]
  growth: 59.3%
[9]
  growth: -65.4% (active)
[10]
  growth: 130%
[11]
  growth: 93%
[12]
  growth: 79.1%
[13]
  growth: 29.7%
[14]
  growth: 1.65% (active)
[15]
  growth: 14.6%
[16]
  growth: 54.3%
[17]
  growth: 59.1%
[18]
  growth: -18.3% (active)
[19]
  growth: 96.4%
[20]
  growth: 96.7%

## Nc1nnc(CS(=O)(=O)c2ccccc2)s1
[1]
  growth: 107%
[2]
  growth: 121%
[3]
  growth: 94.6%
[4]
  growth: 102%
[5]
  growth: 114%
[6]
  growth: 86.5%
[7]
  growth: 80.8%
[8]
  growth: 102%
[9]
  growth: 108%
[10]
  growth: 117%
[11]
  growth: 113%
[12]
  growth: 98.9%
[13]
  growth: 94.1%
[14]
  growth: 102%
[15]
  growth: 172%
[16]
  growth: 105%
[17]
  growth: 99.2%
[18]
  growth: 101%
[19]
  growth: 97.1%
[20]
  growth: 97.3%

## CN(C)C(=O)c1cc(-c2ccc3ncnc(N4CCc5cc(F)c(Cl)cc54)c3c2)cnc1N
[1]
  growth: -18.1% (active)
[2]
  growth: -25.4% (active)
[3]
  growth: -64.2% (active)
[4]
  growth: -32.6% (active)
[5]
  growth: 3.44% (active)
[6]
  growth: -45.7% (active)
[7]
  growth: -13.4% (active)
[8]
  growth: -66.9% (active)
[9]
  growth: -82.2% (active)
[10]
  growth: -76.5% (active)
[11]
  growth: 23%
[12]
  growth: -21.7% (active)
[13]
  growth: -57.7% (active)
[14]
  growth: -49.2% (active)
[15]
  growth: -73.7% (active)
[16]
  growth: 24.2%
[17]
  growth: -73.1% (active)
[18]
  growth: -73.2% (active)
[19]
  growth: 4.11% (active)
[20]
  growth: -36.7% (active)

## CC(C)(C)c1cc(-c2cc(-c3ccccc3)[nH]c(=O)c2C#N)cc(C(C)(C)C)c1
[1]
  growth: 40.4%
[2]
  growth: 3.42% (active)
[3]
  growth: 23.6%
[4]
  growth: -40.2% (active)
[5]
  growth: 14.9%
[6]
  growth: -16% (active)
[7]
  growth: 41.8%
[8]
  growth: 5.52% (active)
[9]
  growth: 23%
[10]
  growth: 91.5%
[11]
  growth: 34.5%
[12]
  growth: 62.9%
[13]
  growth: 37.6%
[14]
  growth: -21.4% (active)
[15]
  growth: -2.55% (active)
[16]
  growth: 40.8%
[17]
  growth: 0.897% (active)
[18]
  growth: 21.1%
[19]
  growth: 43.1%
[20]
  growth: 40.2%

## Clc1ccc(-c2nc3c4c(-c5ccccc5)c(-c5ccccc5)n(Cc5ccccc5)c4ncn3n2)cc1
[1]
  growth: 2.75% (active)
[2]
  growth: -3.39% (active)
[3]
  growth: 21%
[4]
  growth: 19.8%
[5]
  growth: 3.08% (active)
[6]
  growth: -23.1% (active)
[7]
  growth: -28.5% (active)
[8]
  growth: 14.1%
[9]
  growth: 5.51% (active)
[10]
  growth: -59.2% (active)
[11]
  growth: 22.7%
[12]
  growth: 4.9% (active)
[13]
  growth: 4.59% (active)
[14]
  growth: 0.484% (active)
[15]
  growth: -11.3% (active)
[16]
  growth: 20.4%
[17]
  growth: -14.1% (active)
[18]
  growth: 7.91% (active)
[19]
  growth: 3.18% (active)
[20]
  growth: 15.4%

## COc1cc(/C=C/C(=O)c2cnn(-c3cc(=O)[nH]c4ccccc34)c2C)cc(OC)c1OC
[1]
  growth: 3.65% (active)
[2]
  growth: 21.9%
[3]
  growth: 12.8%
[4]
  growth: -1.9% (active)
[5]
  growth: 7.98% (active)
[6]
  growth: 23.3%
[7]
  growth: -18.1% (active)
[8]
  growth: 7.4% (active)
[9]
  growth: 18.2%
[10]
  growth: 4.15% (active)
[11]
  growth: 24.9%
[12]
  growth: 3.19% (active)
[13]
  growth: 38.2%
[14]
  growth: 5.84% (active)
[15]
  growth: -6.88% (active)
[16]
  growth: 32.2%
[17]
  growth: 14.5%
[18]
  growth: -48% (active)
[19]
  growth: 43.3%
[20]
  growth: 19.5%

## COc1cc(CNC(=O)C[C@H](C)CCC=C(C)C)ccc1OCc1cn(-c2ccccc2Cl)nn1
[1]
  growth: 64.5%
[2]
  growth: 59.7%
[3]
  growth: 91.3%
[4]
  growth: 79.3%
[5]
  growth: 78.4%
[6]
  growth: 79.4%
[7]
  growth: 51.4%
[8]
  growth: 64.1%
[9]
  growth: 87.7%
[10]
  growth: 71.7%
[11]
  growth: 90.1%
[12]
  growth: 44.6%
[13]
  growth: 68.2%
[14]
  growth: 72.6%
[15]
  growth: 72.6%
[16]
  growth: 82.4%
[17]
  growth: 56.4%
[18]
  growth: 75.2%
[19]
  growth: 60.3%
[20]
  growth: 55.9%

## CN1CCN(C(=O)Oc2cc3c(c4ccccc24)[C@H](CCl)CN3C(=O)c2cc3cc(OCCCN4CCC4)ccc3[nH]2)[C@H]2CSSC[C@H]21
[1]
  growth: -65% (active)
[2]
  growth: -14.5% (active)
[3]
  growth: -13.1% (active)
[4]
  growth: -37.8% (active)
[5]
  growth: 0.951% (active)
[6]
  growth: -18.8% (active)
[7]
  growth: -54.8% (active)
[8]
  growth: 4% (active)
[9]
  growth: -8.82% (active)
[10]
  growth: -81.5% (active)
[11]
  growth: -3.53% (active)
[12]
  growth: 3.04% (active)
[13]
  growth: -64.8% (active)
[14]
  growth: -14.8% (active)
[15]
  growth: -78.8% (active)
[16]
  growth: -9.36% (active)
[17]
  growth: -6.36% (active)
[18]
  growth: -75.2% (active)
[19]
  growth: -15.6% (active)
[20]
  growth: -75.2% (active)

## Cc1nn(-c2ccccc2)c2ncn(CC(=O)N/N=C/c3ccccc3O)c(=O)c12
[1]
  growth: 40.7%
[2]
  growth: 47.6%
[3]
  growth: 39.1%
[4]
  growth: 27.4%
[5]
  growth: 17.7%
[6]
  growth: 55.8%
[7]
  growth: 21%
[8]
  growth: 38.9%
[9]
  growth: 37.2%
[10]
  growth: 10.3%
[11]
  growth: 51.6%
[12]
  growth: 26.5%
[13]
  growth: 55.9%
[14]
  growth: 35.9%
[15]
  growth: 42.2%
[16]
  growth: 38.9%
[17]
  growth: 24.9%
[18]
  growth: 46.7%
[19]
  growth: 54.9%
[20]
  growth: 45.2%

## O=C1Nc2cc(-c3ccc(NS(=O)(=O)c4ccc(F)c(Cl)c4)cc3)ccc2/C1=C/c1ccc[nH]1
[1]
  growth: -25.5% (active)
[2]
  growth: 37%
[3]
  growth: 26.4%
[4]
  growth: 27.2%
[5]
  growth: -10.6% (active)
[6]
  growth: 37.2%
[7]
  growth: 6.92% (active)
[8]
  growth: 3.71% (active)
[9]
  growth: 35.6%
[10]
  growth: 35.4%
[11]
  growth: 20%
[12]
  growth: 17.3%
[13]
  growth: 50.3%
[14]
  growth: -6.71% (active)
[15]
  growth: 29.5%
[16]
  growth: 60.1%
[17]
  growth: 53.6%
[18]
  growth: -34.8% (active)
[19]
  growth: 29.7%
[20]
  growth: 48.4%

Source: PubChem BioAssay (NCI)
